The full list was thinned out, with hits kept by preference.
HTT aggregate: mutant huntingtin aggregation inhibition; PC12 HttQ103-GFP aggregates, Acumen cytometry, 40 h; Potency, µM (series often up to 46.1 µM), for inactives: top-dose activity change, negative = inhibition, hits mostly inhibitors; 220,000 tested, 1.1% active; AID 1688; further: potency means the concentration at half of the fitted maximal effect; on the % scale 0 is the no-effect control and ±100 the full control effect; nearly all actives have a fitted effect of over 60% in size
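Steps: seed 1500 PC12 HTTQ103-GFP cells/well; add tebufenozide, 100 nM final; add compound titration; add ATPLite reagent; quantify GFP aggregates by laser scanning cytometry.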
PNC assembly inh: inhibitors of perinucleolar compartment assembly; PC3M PTB-GFP, PNC prevalence imaging, 16 h; active compounds read low; activity change (PNC), negative = inhibition, % at 10 µM; 140,000 tested, 3.1% active;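 active means readout at or below -70, meaning at least 70% loss of cells showing the perinucleolar compartment, a nuclear body marking cancer cells; inconclusive means readout between -30 and a set limit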;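 further: plate controls were DMSO wells for no effect and camptothecin positive control wells for full effect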
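PC3M cells stably expressing PTB-GFP, 750–1000 cells/well, treated 16 h at 37 °C with compound (23 nl of library stock), in duplicate. After paraformaldehyde fixation and Hoechst stain, imaged at 20x; PNC prevalence scored by image analysis.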
HTT ATP protect: Huntington cell model cytoprotection by ATP luminescence | Potency, µM (highest dose often 56.4 µM), for the others: cytoprotection (ATP increase), actives largely listed as activators | AID 1471 | 230,000 tested, 0.14% active | PC12 HTT-Q103 induced, cytoprotection, ATP luminescence, 40 h; further: potency means the concentration at half of the fitted maximal effect; % of control where 0% means no effect; nearly all actives have a fitted effect of over 45% in size
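ATP quantification (ATPlite) reports survival of PC12 cells in which tebufenozide, 100 nM final, switches on Htt exon 1 with 103 glutamines linked to GFP; compounds are titrated.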
An asterisk follows results filed as active; [ ] = another dose, or the depositor's remark. Unless noted, the call rests on the fitted dose curve; in most records, active means well fitted curve in the direction sought with a large enough effect; inconclusive means small, poorly fitted or top-dose-only effect, or another doubt; inactive means no such curve, though single readings can be large; an effect the other way counts as inactive or inconclusive.

`C/C(CCCO)=N/Nc1ccc([N+](=O)[O-])cc1[N+](=O)[O-]` gave HTT aggregate inconclusive and HTT ATP protect -19.0%.
FC(F)(F)c1cnc(NNC(=S)Nc2ccccc2Cl)c(Cl)c1 was read as HTT aggregate 22.4µM*, PNC assembly inh 1.2 and HTT ATP protect 27.4%[10 µM].
CN(C)C(=O)CSc1cnc2ccccc2n1 was read as HTT aggregate -11.4% and HTT ATP protect -15.3%.
For CN1C(=O)C2(c3ccccc31)C1CCCC=C1C(C#N)=C(N)C2(C#N)C#N (centres undefined) the results were PNC assembly inh 2.5 and HTT ATP protect 20µM*.
Screening N#Cc1cccc(C(c2nnnn2C2CCCC2)N2CCC(Cc3ccccc3)CC2)c1 (centres undefined) returned HTT aggregate -13.6%, PNC assembly inh -100.0* and HTT ATP protect -16.1%[10 µM].
`CCOc1cc(CNc2ccc(N3CCOCC3)cc2)cc(Br)c1OCC` gave HTT aggregate 5.7% and PNC assembly inh -113.4*.
`Nc1ccc(CC2SC(=O)NC2=O)cc1` (centres undefined) gave HTT aggregate -8.8%, PNC assembly inh -24.0 and HTT ATP protect 6.9%.
Cc1[nH]n(C2=NCCS2)c(=O)c1N=Nc1ccccc1 was read as HTT aggregate 10.0% and HTT ATP protect -55.1%.
CCCOc1c(Br)cc(C2C3=C(CCCC3=O)N(CC)C3=C2C(=O)CCC3)cc1OC was read as HTT aggregate 8.3% and HTT ATP protect 15.5%.
`COc1cc(SC)ccc1C(=O)NCCN1CCOCC1` gave HTT aggregate -6.6%[9.22 µM] and HTT ATP protect 13.7%[10 µM].
Screening Cc1cccc(-n2c(-c3ccncc3)n[nH]c2=S)c1 returned HTT aggregate 3.9%, PNC assembly inh 9.1 and HTT ATP protect -0.9%[1.9 µM].
COc1ccc(-n2nnnc2SCC(=O)Nc2nnn(C)n2)cc1 was read as HTT aggregate inconclusive, PNC assembly inh -22.5 and HTT ATP protect 8.5%.
For CC(=O)Oc1ccccc1C(=O)O the results were HTT aggregate -2.7% and HTT ATP protect 10.3%.
For CCOC(=O)NC(=O)COC(=O)c1cccc2ccccc12 the results were HTT aggregate 10.8% and HTT ATP protect -14.7%.
CC(C)c1onc(C(=O)NC(C)c2ccccc2)c1[N+](=O)[O-] (centres undefined) was read as HTT aggregate 4.47µM* and HTT ATP protect -41.4%.
For COc1ccc(OC)c(NC(=O)c2cc3sccc3n2C)c1 the results were HTT aggregate -2.8%, PNC assembly inh -7.1 and HTT ATP protect -2.1%.
C=CC[n+]1c(-c2ccc(OC)c(OC)c2)csc1NNC(=O)Nc1ccccc1 was read as HTT aggregate 12.6µM*, PNC assembly inh inconclusive and HTT ATP protect -26.2%.
Screening CCSCc1nnc(SCC(=O)Nc2ccc(F)cc2)n1CC returned HTT aggregate 6.3% and HTT ATP protect -11.3%[10 µM].
`CC(=O)NC1=NN(C(C)=O)C2(S1)C(=O)N(C(C)C)c1ccc(C)cc12` (centres undefined) gave HTT aggregate -1.4%, PNC assembly inh -16.0 and HTT ATP protect 3.7%.
Screening O=C(N/N=C/c1ccc(Cl)c([N+](=O)[O-])c1)c1cnccn1 returned HTT aggregate 6.3%, PNC assembly inh inconclusive and HTT ATP protect 12.3%[10 µM].
`CCCCCCC1/C(=N/O)CCC1C(=O)OC` (centres undefined) gave HTT aggregate 3.98µM*, PNC assembly inh 4.4 and HTT ATP protect 10.1%.
For Cc1c(CNC2CCC(C)CC2)c(C(=O)O)c(C)n1Cc1ccccc1 (centres undefined) the results were HTT aggregate -6.0%, PNC assembly inh -10.3 and HTT ATP protect -10.2%[10 µM].
O=C(O)c1ccc(S(=O)(=O)N2CCCCCC2)cc1 was read as HTT aggregate 11.6%[9.22 µM], PNC assembly inh 14.1 and HTT ATP protect 6.9%.
CCCCCCCCCCCCCCCC[n+]1cccc2ccccc21 was read as HTT aggregate 7.94µM*, PNC assembly inh 6.9 and HTT ATP protect -5.1%[10 µM].
`Cc1cccc(NC(=S)N(CCCN2CCOCC2)C(C)c2cc3ccccc3o2)c1` (centres undefined) gave HTT aggregate -8.8% and HTT ATP protect -13.3%.
Screening CC1=C(Cl)C2=NS(=O)(=O)CCN2C=C1Cl returned HTT aggregate 0.112µM*.
Screening CC(C)(C)c1nnc(SCC(=O)c2ccccc2)n(N)c1=O returned HTT aggregate 10.3% and PNC assembly inh -113.8*.
Screening CCCCOc1ccc(/C=C/C(=O)Nc2ccc([N+](=O)[O-])cc2C)cc1 returned HTT aggregate 2.8%, PNC assembly inh inconclusive and HTT ATP protect 21.3%[10 µM].
Screening CC(=O)c1cccc(NC(=O)Nc2ccc(C(=O)N3CCOCC3)cc2)c1 returned HTT aggregate 10µM*, PNC assembly inh -2.4 and HTT ATP protect -8.8%[10 µM].
For COc1ccc(N2CCN(CC(O)c3c[nH]c4ccc(OC)cc34)CC2C)cc1 (centres undefined) the results were HTT aggregate 12.6µM*, PNC assembly inh 66.1 and HTT ATP protect -66.9%.
`CCCCN1CCc2c([nH]c3ccc(C)cc23)C1=O` gave HTT aggregate 13.7%, PNC assembly inh -100.0* and HTT ATP protect -6.8%.
Screening CN(C)c1ccc(-c2noc(C3CCN(S(=O)(=O)c4cccc(Cl)c4)CC3)n2)cc1 returned HTT aggregate -11.8%, PNC assembly inh 31.8 and HTT ATP protect -6.5%.
For CSc1sc(C)cc1C=O the results were HTT aggregate -0.5% and HTT ATP protect 5.1%[10 µM].
For O=C(CCc1ccccc1)Nc1nnc(-c2ccc3c(c2)CCCC3)o1 the results were HTT aggregate -21.2%, PNC assembly inh -29.0 and HTT ATP protect -25.0%.
Screening C/C(=N\NC(=S)NCc1ccccc1)c1cccc(Br)c1 returned HTT aggregate 9.3% and HTT ATP protect -20.9%.
For CC1(C)CC(=O)N(CC(=O)O)c2ccccc2S1 the results were HTT aggregate 17.1%, PNC assembly inh -26.7 and HTT ATP protect 16.1%.
For COc1ccc(-c2nc(NC(=O)c3n[nH]c(=O)c4ccccc34)sc2C)cc1 the results were HTT aggregate 1.2% and PNC assembly inh -114.1*.
Screening O=C(O)CCc1nc2ccccc2[nH]1 returned HTT aggregate 10.5% and HTT ATP protect 8.6%.
`CC(=O)NC(=S)Nc1sc2c(c1C#N)CCCCC2` gave HTT aggregate 23.7%, PNC assembly inh -115.2* and HTT ATP protect -17.9%[10 µM].
For CCCCCCCCC(=O)Nc1cc(C)ccc1OC the results were HTT aggregate -9.4%, PNC assembly inh -100.0* and HTT ATP protect 14.9%[10 µM].
O=C(CS(=O)(=O)Cc1ccccc1)Nc1ccc(Cl)cn1 was read as HTT aggregate -2.5%, PNC assembly inh 34.8 and HTT ATP protect 11.5%[10 µM].
Cc1cccc(Cn2c(=O)n(CCCC(=O)NCc3ccco3)c(=O)c3ccccc32)c1 was read as HTT aggregate 13.3% and PNC assembly inh -28.2.
